Results as given in PubChem BioAssay AID588345 (Broad Institute, 2011).
The campaign covered roughly 1,300 compounds. About 850 (65%) were called active. Roughly 1% stayed inconclusive and do not appear here. No rule for the calls is given here. So high a share suggests a set chosen from earlier hits. The list is a sample of the results. Results with a measured potency or affinity are listed apart.

Molecular target: Dual specificity tyrosine-phosphorylation-regulated kinase 1A (Rattus norvegicus) (UniProt Q63470)
Assay: rat Dyrk1A kinase inhibitors, dose response, biochemical, cherry-pick, plate reader, 2124-01 (AID 588345)
Conditions: Dyrk1A kinase biochemical assay; series mostly up to 12 µM; activity change, negative = inhibition: at the top concentration

Activity change, negative = inhibition, inactive:
Cc1cccc(-n2nc3c(c2NC(=O)CCC2CCCCC2)CS(=O)C3)c1C (stereo not given) 8.66%
Cc1noc(NS(=O)(=O)c2ccc(N/C=C\C(=O)c3ccc(Br)cc3)cc2)c1C 2.2%
COc1ccc(C(=O)Nc2nc3ccccc3[nH]2)cc1S(=O)(=O)N1CCOCC1 6.37%
C=CCN1C(=O)/C(=C/c2ccccc2)S/C1=N/c1nccs1 11.6%
CC(C)(C)NC(=O)C(=O)NC(=O)c1c(F)cccc1Cl -4.54%
O=C(c1ccc2c(c1)OCCCO2)N1CCCCC1 3.39%
CC(NC(=O)COC(=O)c1ccc([N+](=O)[O-])s1)c1ccccc1 (stereo not given) -0.463%
CCOC(=O)C1=C(C)OC(N)=C(C#N)C1c1cc2c(cc1Br)OCO2 (stereo not given) -18%
C=CCOC(=O)C1=C(C)NC(=O)NC1c1ccc(Cl)cc1 (stereo not given) 7.5%
COC(=O)c1nn(-c2ccc3c(c2)OCO3)cc1O 3.31%
C=CCc1ccc(OCCOc2ccc(/C=N/n3cnnc3)cc2OCC)c(OC)c1 -4.21%
Cc1ccccc1C(=O)N1CCN(c2ccc(NC(=O)c3cccc(OC(C)C)c3)cc2)CC1 8.66%
O=C(Nc1ccc(F)cc1F)c1csc(-c2ccncc2)n1 -28.6%
O=C(Nc1ccc(Cl)cc1)c1csc(-c2ccncc2)n1 -0.305%
c1ccc(-c2nnc3sc(Cc4cccs4)nn23)cc1 -9.39%
COC(=O)[C@]1(CC(C)C)N[C@H](c2ccc(-c3cccc(Cl)c3)cc2)[C@@H]2C(=O)N(C)C(=O)[C@@H]21 7.87%
Cc1cccc(CNc2ncnc3ccc(-c4ccoc4)cc23)c1 15.7%
CN(C)/C=C1/Oc2c(ccc3ccccc23)C1=O 1.24%
COc1cc(-c2cn(S(=O)(=O)c3cccc4nsnc34)nc2N)cc(OC)c1OC -9.11%
CCn1c2ccccc2c2cc(/C=N/O)ccc21 -50%
Cc1ccccc1NC(=O)CSc1[nH]c(=O)cc(C)c1C#N -5.2%
CCN1CCN(Cc2ccc(NC(=O)c3ccc(C)c(NC(=O)c4csc(-c5ccncc5)n4)c3)cc2C(F)(F)F)CC1 -1.6%
Cn1c(-c2ccccc2)c(C=O)c2ccccc21 7.44%
Cc1ccccc1NC(=O)C1CCCN1S(=O)(=O)c1ccc2c(c1)n(C)c(=O)c(=O)n2C (stereo not given) -5.91%
Cc1ccc(S(=O)(=O)/N=C2\C=C(Nc3cccc(C(=O)O)c3)C(=O)c3ccccc32)c(C)c1 -54.7%
CCOC(=O)C[C@H]1c2cc(C(F)(F)F)ccc2S(=O)(=O)N1C(C)C 11%
COc1ccc(-c2nn(-c3ccccc3)cc2CO)cc1 0.31%
Cc1nc2c(c3c1[nH]c1ccccc13)C(=O)CC(C)(C)C2 -41.5%
CN(C)S(=O)(=O)c1ccc(Cl)c(C(=O)Nc2cccc3ncccc23)c1 3.66%
OCC[C@@H]1C[C@H](O)[C@@H](O)[C@@]2(CCc3ccccc3CO2)O1 2.35%
COC(=O)c1cc(NC(=O)Nc2cccc(Cl)c2)ccc1Cl 8.6%
CC(=O)c1cccc(NC(=O)Nc2cccs2)c1 -6.65%
COc1ccc(S(=O)(=O)N(C)C[C@H]2Oc3ccc(NS(=O)(=O)c4cccs4)cc3CC(=O)N([C@H](C)CO)C[C@H]2C)cc1 6.05%
CCOc1ccc(C2CC(c3cccc(OC)c3)Nc3nc(N)nn32)cc1 (stereo not given) 2.82%
N#C/C(=C\c1ccc(O)c(O)c1)C(=O)NCCc1ccccc1 -29.2%
COc1cccc(C(=O)c2sc(NC(C)C)nc2N)c1 5.66%
O=C1CC(c2ccc(S(=O)(=O)NC3CC3)cc2)CN1 (stereo not given) 2.56%
CNC(=O)c1cc2c(s1)-c1ccccc1CC2 -14.8%
Cn1c2ccccc2c2cc(/C=N/NC(=O)c3cc(O)ccc3O)ccc21 -0.468%
Cc1ccnc(NC(=O)c2cccc(S(=O)(=O)N3CCN(c4ccccc4)CC3)c2)c1 6.18%
COc1ccc(-n2c(Cn3c(=O)sc4ccccc43)nnc2SCC(=O)N2CCOCC2)cc1 -5.17%
c1ccc(-c2csc3nnc(SCc4ccc5c(c4)OCO5)n23)cc1 14.3%
COc1ccc2c(c1)C(=NN)c1cc(OC)ccc1-2 4.46%
CC(C)NC(=O)Nc1cccc2c1O[C@H](CN(C)C(=O)NC1CCCCC1)[C@H](C)CN([C@H](C)CO)C2=O -2.59%
CC(C)C[C@H]1COCCS(=O)(=O)N1Cc1cccc(Cl)c1 14.4%
CC(=O)C1C(c2ccc(Cl)cc2)NC(=O)NC1(O)C(F)(F)F (stereo not given) -2.34%
Cn1c(C(=O)N2CCCC2)cc2c(=O)n(C)c3ccccc3c21 -14%
Fc1ccc(-c2nnc3sc(C4COc5ccccc5O4)nn23)cc1 (stereo not given) 10.9%
NC(=O)c1cc2ccccc2oc1=NCc1ccccc1 5.63%
Nc1c(C(=O)NCc2ccccc2)nnn1Cc1ccccc1 -6.06%
S=c1[nH]cc(-c2ccc(Cl)cc2)n1Cc1ccccc1 -12.1%
C=C(C)Cn1c(N2CCN(CC)CC2)nc2c1c(=O)[nH]c(=O)n2C 9.32%
COCCCn1c(SCC(=O)NC2CCCCC2)nnc1-c1ccncc1 -4.11%
CCNc1nc(N)nc(-c2cc(Cl)ccc2O)n1 -0.458%
Nc1nc(N)nc(-c2ccc(Cl)c(Cl)c2)n1 -34.5%
Cc1cccc(NC(=O)c2cnc3sccn3c2=O)n1 5.97%
O=C(Nc1ccc(Cl)c(Cl)c1)OCc1cnc(Cl)s1 -3.39%
Cc1cc(O)c2c(c1)C(=O)c1cc(O)cc(O)c1C2=O -40.8%
CC1CCN(c2ncnc3nc[nH]c23)CC1 -3.53%
O=C(c1cccc2c1-c1ccccc1/C2=N/O)N1CCCCC1 5.52%
NC(=O)N/N=C1\c2ccccc2-c2c(C(N)=O)cccc21 13.6%
CCOC(=O)c1cnc2ccc(C)cc2c1Nc1ccc(N2CCOCC2)cc1 -8%
N#Cc1c(=O)c2nc(NCCCO)ncc2n2c(=O)c3ccccc3[nH]c12 3.42%
O=C(NNC1=C(C(=O)C(F)(F)F)CCC1)c1ccccc1O 19.1%
c1csc(CNc2ncnc3ccc(-c4ccoc4)cc23)c1 4.22%
CC(Nc1nc(-c2cccnc2)nc2ccccc12)c1ccc(F)cc1 (stereo not given) -33.2%
N#CCSc1nc(Nc2ccc3c(c2)OCO3)c2ccccc2n1 -33.6%
c1cncc(-c2nc(NCc3ccco3)c3ccccc3n2)c1 -22.1%
Cc1nnc2c3ccccc3c(-c3cccs3)nn12 4.82%
CCN(CC)CCCNC(=O)c1cc2c(=O)n(C)c3ccccc3c2n1C -19.7%
CCCn1c2ccccc2c2cn[nH]c(=O)c21 4.44%
O=C(NCCc1ccccc1)C1CCN(S(=O)(=O)c2ccc(Br)s2)CC1 2.48%
N#Cc1nc(-c2ccccc2Cl)oc1NCC1CCCO1 (stereo not given) -2%
COc1ccc(C(=O)N2CCN(c3c(C)cccc3C)CC2)cc1OC 11.9%
C=CCNC(=S)Nc1ccc2cn[nH]c2c1 -33.4%
Cc1ccc(CCNC(=O)C2CCN(S(=O)(=O)c3cccc4nonc34)CC2)cc1 4.41%
CCN(CC)c1ccc(NC(=O)CCc2nnc3ccc(N4CCCCC4)nn23)c(C)c1 9.53%
NS(=O)(=O)c1ccc(-c2ccc(/C=C3\SC(=O)NC3=O)o2)cc1 6.26%
Cc1ccc(C(=O)c2coc3ccc(OCC(=O)O)cc23)cc1 -3.85%
Cc1c(O)ccc2c(CN(C)Cc3ccccc3)cc(=O)oc12 -3.59%
Cc1cccc(C)c1OCCOC(=O)c1n[nH]c2ccccc12 -3.83%
CCOCCOc1nc2c(c(=O)n(C)c(=O)n2C)n1Cc1ccc(C)cc1 2.83%
O=C(O)CSc1ncnc2scc(-c3ccccc3)c12 -3.73%
Cc1ccc(-c2csc3ncnc(SCC(=O)O)c23)cc1 0.983%
O=C1C(Cl)=C(N2CCC(C(=O)O)CC2)C(=O)c2ccccc21 -22.7%
COc1ccc(-c2nc(N)ncc2-c2ccccc2OC)c(O)c1 -5.21%
CCc1cc(-c2[nH]ncc2-c2ccc3c(c2)OCO3)c(O)cc1O 11.2%
CCCCCCCCN1[C@@H](CC(=O)OC)c2cc(C(F)(F)F)ccc2S1(=O)=O 3.68%
CCc1ccc(C(=O)Nc2cccc(-c3nn[nH]n3)c2)s1 15.5%
O=C(Nc1cccc(-c2nn[nH]n2)c1)c1csc2c1CCCC2 -16.6%
C/C(=N/NC(=O)c1ccc(Br)s1)c1cccnc1 6.46%
Cc1cccc(NC(=S)NNC(=O)c2csc3c2CCC(C)C3)c1 (stereo not given) -6.56%
C/C(=C/c1oc2ccc(O)cc2c1[N+](=O)[O-])N(C)C -2.65%
CCC(C)[C@H]1CNCCN1CCc1cccc2ccccc12 (stereo not given in full) 8.99%
Cc1cccc(NC(=O)C2NC(=O)CC2c2ccccc2)c1C (stereo not given) -8.69%
COc1ccc(-n2nc(C)cc2Nc2ccccc2C(=O)O)cc1 1.42%
CCOC(=O)c1nnc(-c2ccc(C)cc2)nc1Sc1ccc(Cl)cc1 7.04%
O=C(O)c1[nH]c2ccc([N+](=O)[O-])cc2c1-c1ccccc1 6.17%
COCCNc1cc(C)nc2c(-c3ccccc3OC)c(C)nn12 8.67%
CC(=O)Nc1cccc(C(=O)OCC(=O)c2ccc3c(c2)OCO3)c1 -6.5%
Cc1c(Br)c(=O)oc2c(Br)c(O)ccc12 -38%
Oc1ccc(-c2csc(Nc3cccnc3)n2)cc1 -2.93%
Clc1cccc(Cc2nn[nH]n2)c1 -1.14%
CCOCCCNC(=O)/C(C#N)=C/c1cc(Br)c(O)c(Br)c1 17.4%
N#Cc1c(N)nc2c3c(sc(=N)c2c1N)NC(=O)CC3c1c(F)cccc1Cl (stereo not given) 9.16%
COc1ccc2c(C#CCCO)c(-c3ccc(S(C)(=O)=O)cc3)sc2c1 -10.2%
O=C(CSc1nc(-c2ccco2)cc(C(F)(F)F)n1)NCCCn1ccnc1 13.6%
Nc1ccc(-c2ccc(C(=O)O)s2)cn1 3.99%
CSc1nc(SCC(N)=O)c2c3c(sc2n1)CN(C)CC3 10.6%
COc1ccc(C(=O)N(Cc2nc(-c3ccc(C)cc3)no2)C(C)C)cc1OC 18.9%
CCc1n[nH]c(=S)n1/N=C/c1c[nH]c2ccc(Br)cc12 -4.88%
COc1cccc(-c2nnc3sc(C4CCCCC4)nn23)c1 14.7%
O=c1nc2n(c3sc4c(c13)CCCC4)C(CBr)CS2 (stereo not given) -2.76%
Oc1cc(-c2ccncc2)cc2cccnc12 0.251%
Cc1ccccc1C(=O)NNC(=O)CCCCC(=O)NNC(=O)c1ccccc1C 11%
Cc1ccc(-c2cc(O)cc3sc(=O)oc23)cc1C 13.1%
O=c1cc(-c2ccccc2)c2c(O)cc(O)cc2o1 7.51%
O=C1C=C(c2ccc3c(c2)OCO3)CCC1 -3.2%
CC(=O)Nc1nc(-c2ccc3c(c2)OCO3)cs1 10.1%
CCCN1CCN(c2ncnc3scc(C4COc5ccccc5O4)c23)CC1 (stereo not given) 11.1%
